Shn3 3UTR inh: Schnurri-3 reporter inhibition in Clone20 osteoblasts | Clone20 osteoblast Shn3 3'UTR firefly luciferase, 24 h | inhibition, % at 12.5 µM | actives 0.52% (n = 360,000) | AID 588674;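 active means mean inhibition of at least 75% with every replicate also reaching 75%; inconclusive means mean inhibition at least 75% but some replicate below; inactive means mean inhibition below 75%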
TROY NFkB inh: TROY signaling inhibition; Q293 LMP1-TROYcd NF-kB luciferase reporter, 4 h; inhibition, % at 10 µM; actives 0.98% (n = 360,000); AID 1347056;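 active means compounds whose plate-normalised and pattern-corrected inhibition of the luciferase reporter signal at the single screening dose is 50% or more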
TRPM1 prom inh: inhibitors of MITF-driven TRPM1 promoter in melanoma cells; actives 0.83% (n = 330,000); SK-MEL-5 TRPM1 promoter luciferase, 24 h; inhibition, % at 12.5 µM;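 active means mean inhibition across replicates of 60% or more, whatever share of single replicates reaches that level; inconclusive means some that reach 60%, reason not given; inactive means mean inhibition across replicates below 60%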
EBV LMP1 NFkB: inhibitors of Epstein-Barr LMP1-induced NF-kappaB reporter; inhibition, % at 12.5 µM; actives 0.69% (n = 350,000); LMP1-induced NF-kappaB luciferase reporter cells, luminescence; in the data active means inhibition above about 41%; inconclusive means no clear call, values can overlap the other calls
HIF-2a block: blocks HIF-2a reporter activity; 786-0 RCC cells HIF-2a reporter, luciferase luminescence, overnight; inhibition, % at 18.8 µM; actives 0.72% (n = 360,000);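 active means inhibition of the luminescence signal of 40% or more relative to plate controls, in a single-dose primary screen at 18.75 µM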
TWEAK Fn14 block: inhibitors of TWEAK-Fn14 interaction signaling | TWEAK-stimulated Fn14 reporter cells, luciferase luminescence, 8 h | inhibition, % at 10 µM | actives 2% (n = 360,000) | AID 1159606; in the data active means inhibition above about 50%
Hits are given with their value; i = inactive; ? = inconclusive; nt = not tested or not shown. Rows were chosen to be rich in hits. Some 3.4% of all compounds tested hit in one or more screens of this group.

SMILES | Shn3 3UTR inh | TROY NFkB inh | TRPM1 prom inh | EBV LMP1 NFkB | HIF-2a block | TWEAK Fn14 block
COc1ccc(CCNC(=O)CSc2nc3[nH]ncc3c(=O)n2-c2ccc(Br)cc2)cc1OC | i | i | i | i | i | i
CC(C)(C)OC(=O)NCCCCCNC(=O)c1nc[nH]c1C(=O)NCCCCCNC(=O)OC(C)(C)C | i | 58.0 | i | i | i | 65.0
Cc1ccc(NC(=O)CNc2cccc(S(=O)(=O)N3CCOCC3)c2)cc1F | i | i | i | i | i | i
NS(=O)(=O)c1ccc(Nc2nc(-c3cccc([N+](=O)[O-])c3)cs2)cc1 | i | 56 | i | i | i | i
CC(=O)Nc1ccc(-c2ccnc(-c3ccc(NC(C)=O)cc3)n2)cc1 | i | i | i | i | i | 62.1
Cc1nc(-c2cccc(NC(=O)c3ccc(-n4nccc4C)cc3)c2)cs1 | i | 59.9 | i | i | i | 73.5
CCOc1ccc(C(=O)NCCn2cc(SCC(=O)Nc3cc(C)on3)c3ccccc32)cc1 | i | 56 | i | i | i | i
O=C(Oc1c(-c2ccccc2Cl)oc2ccccc2c1=O)c1ccc(Cl)cc1 | i | i | i | i | i | 50.1
CC(=O)Nc1ccc(-c2nn[nH]n2)cc1 | i | i | i | i | i | i
COc1ccc([C@H]2CC(=O)C=C(C#CC(C)(C)C)C2)cc1 | i | i | nt | i | i | i
Cc1ccc(C(=O)Nc2ccccc2C(=O)NCc2ccco2)cc1S(=O)(=O)N1CCCCC1 | i | i | i | i | i | 51.7
CCCCCCCCCn1c2c(c(=N)c3c1CCC3)CCCC2 | 92 | 51 | 92 | i | i | 57
O=C(O)c1cccc(N2C(=O)C=CC2=O)c1 | i | i | nt | i | i | i
O=C(COC(=O)c1c(Cl)ccc(Cl)c1Cl)NC1CCS(=O)(=O)C1 (stereo unspecified) | i | i | i | i | i | i
CC(C)NCC(O)COc1cccc2[nH]ccc12 (stereo unspecified) | i | i | i | i | i | i
Cc1nc2ccc(NC(=O)c3cccc(S(=O)(=O)N(C)c4ccccc4)c3)cc2s1 | 89.6 | 60.4 | i | i | i | 71.7
CN(C(=O)C1CCCC1)C1CCS(=O)(=O)C1 (stereo unspecified) | i | i | i | i | i | i
O=C(COc1ccccc1)NNc1nc2ccccc2s1 | i | 85.4 | i | i | i | 70.0
COc1ccc(N2C(=O)C(Cl)=C(NCc3ccccc3)C2=O)cc1 | i | i | i | 65 | i | i
CC(C)(C)c1ccc(CN2C3=NCCCN3c3ccccc32)cc1 | 88 | i | i | i | i | i
CCOC(=O)c1cc([N+](=O)[O-])c([N+](=O)[O-])cc1NC(C)=O | 98 | i | 88 | i | i | i
CCc1noc(C)c1C(=O)Nc1ccccc1C(C)(C)C | i | i | i | i | i | i
O=C(CCCN1C(=O)/C(=C/c2ccco2)SC1=S)Nc1cccc(C(=O)O)c1 | i | i | i | i | i | i
CCc1[nH]nc(C(=O)NC2CCCc3c2cnn3-c2cc(C)cc(C)c2)c1C (stereo unspecified) | i | 57.7 | i | i | i | i
CN(C)c1ccc(/C=C2\SC(N3CCCCC3)=NC2=O)cc1 | i | 74 | i | i | i | 83
SMILES | Shn3 3UTR inh | TROY NFkB inh | TRPM1 prom inh | EBV LMP1 NFkB | HIF-2a block | TWEAK Fn14 block
O=C(CCl)N1c2ccccc2CCc2ccccc21 | i | i | 75 | i | i | i
C[C@@H]1COC(=O)[C@H](Cc2ccc(F)cc2)CC/C=C/C[C@@H](CC(=O)N[C@@H](CO)Cc2ccccc2)C(=O)N1 | i | i | i | i | i | i
c1ccc(-c2nc3cccnc3nc2-c2ccccc2)cc1 | i | i | i | i | i | i
C/C(Cl)=C\Cn1c(NCCc2ccccc2)nc2c1c(=O)n(C)c(=O)n2C | 88.2 | 50.1 | i | i | i | 53.6
S=C(Nc1cccnc1)NC1CC2CCC1C2 (stereo unspecified) | i | i | i | i | i | i
Cc1noc(C)c1S(=O)(=O)N(C)C[C@@H]1OCc2cnnn2CCCC(=O)N([C@H](C)CO)C[C@@H]1C | i | i | nt | i | i | i
CC(C)c1ccc2[nH]c(O)c(N=NC(=O)c3cccc(S(=O)(=O)N4CCCCC4)c3)c2c1 | i | i | i | i | i | 55
C/C(=N\NC(=O)c1n[nH]c2c1CCC2)c1ccco1 | i | i | i | i | i | 58.6
COc1ccc2c(c1)CCC1(C)CC(=O)C(Br)=C21 (stereo unspecified) | i | i | nt | i | i | i
Nc1ccc2c(c1)C(=O)CCC2 | i | 74 | nt | i | i | 55
CCOC(=O)c1c(C)[nH]c(C(=O)OCc2nc3ccsc3c(=O)[nH]2)c1C | i | i | nt | i | i | i
CN(N)c1nc(C(F)(F)F)nc2ccccc12 | i | i | i | i | i | i
Cc1ccnc(NC(=O)c2cc3ccccc3o2)c1 | i | 60 | i | i | i | 91
CCNC1CCC(Nc2ccnc3cc(Cl)ccc23)CC1 (stereo unspecified) | i | i | i | i | i | i
C=CCN(c1ccc(C(=O)Nc2ccc(C)c(C)c2)cc1)S(C)(=O)=O | i | i | nt | i | i | i
Cc1nnc(NC(=O)c2sc3nc(-c4cccs4)cc(C(F)(F)F)c3c2N)s1 | i | 60 | i | i | i | 74
CCNC(=O)C1(C)CCCN(Cc2csc3ccccc23)C1 (stereo unspecified) | i | i | nt | nt | i | i
Cc1c(C(=O)NCc2cccs2)sc(=O)n1Cc1ccc(S(=O)(=O)N(C)C)cc1 | i | i | nt | nt | i | i
CCCCCCNC(=O)O[C@H]1C[C@H](C(=O)OC)[C@H](C(=O)OC)C2CN(S(=O)(=O)c3ccc(C)cc3)C[C@@]21O (stereo partly specified) | i | i | nt | i | i | i
COCCn1c(C)cc(C(=O)COC(=O)C23CC4CC(CC(O)(C4)C2)C3)c1C | i | 65 | i | 42 | i | 76
O=C(NCc1ccccc1)C(c1ccc(-c2ccccc2)cc1)n1c(=O)c(-c2cc3ccccc3[nH]2)nc2ccccc21 (stereo unspecified) | nt | nt | nt | nt | i | nt
CCOc1cc(/C=N/Nc2nc3ccccc3[nH]2)cc(Br)c1OCC(=O)N(C)C | i | i | i | i | i | i
COc1ccc(NC(=O)CSCC(=O)Nc2ccc(C)c(S(=O)(=O)N3CCCCCC3)c2)cc1 | i | i | i | i | i | i
OC1(c2ccc3c(c2)OCO3)CCN(Cc2ccc(F)cc2)CC1 | i | i | i | i | i | i
O=C(COC(=O)c1ccco1)c1ccc(F)cc1 | i | i | i | i | i | i
C#CCn1cc(/C=N/Nc2nc3ccccc3[nH]2)c2ccccc21 | i | i | i | i | i | 53
CCOC(=O)c1sc(NC(=O)c2ccc(S(=O)(=O)N3CCOCC3)cc2)nc1-c1ccccc1 | i | i | i | i | i | 64.8

Screening data: PubChem BioAssay, several laboratories
